Out of some 410,000 compounds screened, about 5,100 (1.2%) were called active. Where a call stands in place of a potency, no number is given. Another 8% or so got no clear call; they are omitted. For the sample, actives were picked, then their nearest neighbours and some compounds at random. Unmarked numbers belong to inactive results. The call rests on the fitted dose curve; tested in HEK293T cells.
Assay: High Throughput Screening for Foot and Mouth Disease Virus Antivirals; further: read-out not given here; nearly all actives have a fitted effect of over 45% in size
Settings: FMDV antiviral cell-based qHTS; series mostly up to 57.9 µM
Potency means the concentration at half of the fitted maximal effect.

Structure (SMILES) | Potency | activity change, negative = inhibition
COc1ccccc1C(=O)N[C@@H]1c2ccccc2C2(CCN(C(=O)c3csnn3)CC2)[C@H]1OC | inactive | 
CCc1ccc(-c2nn(-c3ccccc3)cc2CSC(=N)N)cc1 | 39.8 µM (active) | 
O=C(Nc1nc(-c2ccc3c(c2)OCO3)cs1)c1ccncc1 | 15.8 µM (active) | 
COC(C/C=C/C(=O)[C@@H](C)OCc1ccccc1)OC | 39.8 µM (active) | 
O=C(COC(=O)c1n[nH]c2ccccc12)Nc1ccccc1Br | inactive | 
CCC1CN(CCNC(=O)c2ccsc2)Cc2cc(OC)ccc2O1 (stereo unspecified) | inactive | 
CN1[C@@H]2CC[C@H]1CC(OC(=O)c1cc(Cl)cc(Cl)c1)C2 (stereo partly specified) | inactive | 
O=C(c1cc(C(F)(F)F)cc(C(F)(F)F)c1)N1CCC2(CC1)CN(c1ccncc1)C2 | inactive | 
N#Cc1ccc(CN2CCCC3(CCN(C(=O)c4ccco4)CC3)C2)cc1 | inactive | 
CC(C)OC(=O)c1ccc(COc2ccc3ccc(=O)oc3c2)o1 | inactive | 
COCCn1c(=O)c(-c2ccc(OC)cc2)nc2cnc(Oc3cccc(Cl)c3)nc21 | inactive | 
Cc1ccc(C(=O)Nc2ccc(OCc3cc(=O)n4c(C)csc4n3)cc2)cc1 | inactive | 
COc1cc(-c2cccnc2)cc2c1OCCN(C(=O)Cc1csc(C)n1)C2 | inactive | 
C/C(CCc1ccccc1)=N\NC(=O)c1ccc(CN2CCOCC2)cc1 | inactive | 
O=S(=O)(c1ccc(Br)cc1)c1nnn2c1nc(NC1CCCCCC1)c1sccc12 | inactive | 
Cc1ccc(C(=O)Nc2cccc(-c3nc(CNC(=O)c4ccccc4-n4cccn4)c(C)o3)c2)s1 | inactive | 
CCNc1ncc2nc(CCc3ccccc3)c(=O)n(-c3ccc(OC)cc3)c2n1 | inactive | 
CCCCC/C=C\C/C=C\C/C=C\C/C=C\CCCCCC(=O)NCCO |  | -8.95% [at 6.7 µM]
NCCC(=O)c1ccccc1N | inactive | 
COC1=C[C@]23CCCN2CCc2cc4c(cc2[C@@H]3[C@@H]1O)OCO4 | inactive | 
N#Cc1cccc(NC(=O)COC(=O)c2ccccc2C(=O)c2ccc(Cl)c([N+](=O)[O-])c2)c1 | 28.2 µM (active) | 
C=CCNC(=S)N/N=C/c1ccc(C)s1 | inactive | 

Structure (SMILES) | Potency | activity change, negative = inhibition
CN1C2CC3CC1C(O3)C2O (stereo unspecified) | inactive | 
O=C(OCC(=O)N1CCN(C(=O)c2ccco2)CC1)c1c(Cl)cccc1Cl | inactive | 
COc1ccccc1-c1ccnc(-n2ncc(C(=O)NCCCN3CCOCC3)c2C)n1 | inactive | 
O=C(COc1ccc2ccc(=O)oc2c1)NCC(O)c1ccccc1 (stereo unspecified) | inactive | 
COc1ccc(CCNS(=O)(=O)c2ccc(Cl)s2)cc1OC | inactive | 
Cc1nc2ccc(NC(=O)c3cccc(S(=O)(=O)N4CCOCC4)c3)cc2s1 | 31.6 µM (active) | 
COc1cc2c(cc1OC)C(Nc1ccc(S(N)(=O)=O)cc1)=NC(C)(C)C2 | inactive | 
CSc1nc(Nc2ccc(F)cc2)cc(-c2ccccc2)n1 | inactive | 
O=C(c1ccco1)N1CCC[C@@]2(CCN(Cc3nccs3)C2)C1 | inactive | 
O=C(c1cccc(Cl)c1)N1CCN(CCc2ccncc2)CC1 | inactive | 
c1ccc2c(c1)[I+]c1ccccc1-2 | inactive | 
CC(=O)N1CCC2(CCCN(Cc3ccc(C#N)cc3)C2)CC1 | inactive | 
COc1ccc2[nH]cc(CCNCc3ccc(Br)cc3)c2c1 | inactive | 
COc1ccccc1N1CCN(c2ncnc3sc(C)c(-c4ccccc4)c23)CC1 | 20 µM (active) | 
Cc1ccc(Cl)cc1NC(=O)CSc1nc2ccccc2nc1Cc1ccccc1 | inactive | 
CCN(CC)S(=O)(=O)c1ccc(N(C)Cc2cccc(OC)c2OC)nc1 | 20 µM (active) | 
CC(=O)N1CCC2(CCCN(c3ncccn3)C2)CC1 | inactive | 
CC1(C)C=CC(=O)[C@]2(C)C1CC(=O)[C@]1(C)C2CC[C@@]2(C)C(c3ccoc3)OC(=O)C3OC321 (stereo partly specified) | inactive | 
Cc1ccc2nc(COc3ccc(N(C)S(=O)(=O)c4ccccc4)cc3)cc(=O)n2c1 | 31.6 µM (active) | 
Cc1cccc(N2CCN(C(=O)c3oc(=O)c4ccccc4c3-c3ccccc3)CC2)c1C | inactive | 
COC(=O)c1cnc(N2CCN(c3ccccc3OC)CC2)c2ccccc12 | inactive | 
Cc1ccc(Cn2cc(CCC(=O)NCc3ccc(OC(C)C)cc3)c3ccccc32)cc1 | inactive | 

Structure (SMILES) | Potency | activity change, negative = inhibition
CN(CCO)c1ccc(/C=N/Nc2nncc3ccccc23)cc1 | 10 µM (active) | 
CCCS(=O)(=O)c1ncc(Cl)c(C(=O)Nc2scc(-c3ccccc3)c2C(=O)OCC)n1 | 25.1 µM (active) | 
COc1cccc(CC(=O)Nc2nc(-c3ccc(OC)c(OC)c3)cs2)c1 | 35.5 µM (active) | 
COc1cccc(CNS(=O)(=O)c2csc(C(N)=O)c2)c1 | inactive | 
COc1ccc(C23NCCN2C(=O)c2ccccc23)cc1 (stereo unspecified) | inactive | 
C=CCn1c(SCc2ccccc2)nc2c1c(=O)[nH]c(=O)n2C | inactive | 
O=C(CSc1nc2ccc(Nc3nc(N4CCOCC4)nc(N4CCOCC4)n3)cc2s1)NCc1ccco1 | inactive | 
CCCn1c(C)cc(C(=O)COC(=O)c2c(C)nn(-c3ccccc3)c2C)c1C | 35.5 µM (active) | 
Cc1ccc(-c2csc(NC3OC(=O)c4ccccc43)n2)cc1 (stereo unspecified) | 20 µM (active) | 
COCCn1c(=O)c(-c2ccccc2)nc2cnc(N3CCOCC3)nc21 | inactive | 
COc1ccc(C2=NS(=O)(=O)N(C)C(C(=O)N3CCCCC3)=C2)cc1 | inactive | 
Cc1nc2cnc(Nc3ccccc3)nc2n(Cc2ccc(F)cc2)c1=O | inactive | 
O=C(C(=O)N1CCOc2ccc(CN3CCN(Cc4ccccn4)CC3)cc2C1)c1ccccc1 | inactive | 
Cc1ccc(Nc2nc(CSc3nnc(-c4ccncc4)n3-c3ccccc3C)cs2)cc1 | 31.6 µM (active) | 
COC(=O)c1ccccc1NC(=O)Cn1c(=O)cc(C)c2c(C)nn(-c3cccc(Cl)c3C)c21 | inactive | 
O=C(COC(=O)CNC(=O)C1CCCCC1)NCc1ccccc1 | inactive | 
CC(C)CCn1c(CN(C)Cc2ccccc2)nc2c1c(=O)n(C)c(=O)n2C | 39.8 µM (active) | 
CC(=O)OC1C2CCC3C1(CC(O)[C@@]1(O)[C@@H](CC(O)C1(C)C)[C@]3(C)O)C[C@@]2(C)O (stereo partly specified) | inactive | 
CC(C)[C@@H]1NC(=O)[C@H](Cc2ccccc2)NC(=O)[C@@H](CC(=O)O)NC(=O)CNC(=O)[C@H](CCCNC(=N)N)NC1=O | inactive | 
COc1cc(NC(=O)Cn2c(=O)n(Cc3ccco3)c(=O)c3oc4ccccc4c32)cc(OC)c1 | inactive | 
CCCCCn1c(SCCC(C)C)nc2c1c(=O)[nH]c(=O)n2C | 39.8 µM (active) | 
COc1ccc2c(c1)CCc1cnc(-n3ncc(C(=O)NCCN4CCOCC4)c3C)nc1-2 | inactive | 
